In all, about 5,500 compounds went through this assay and about 2,000 (36%) were called active. Not shown: some 18% with an inconclusive outcome. No stated cut-off is given here; in the data, active means normalized growth mostly below about 0.91 (no sharp cut-off); inconclusive means no clear call, values can overlap the other calls; inactive means mostly above about 0.92. The list shows a part of the results.
Experiment: chemical genetic growth profiling, strain panel (AID 1159580);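 further: tested at 20 µM; growth read once vehicle control cultures reached saturation at 30 °C; 1 = growth at the plate median or of vehicle wells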
Conditions: S. cerevisiae deletion strains, growth OD
[1] = locus YHR030C, strain SLT2, stronger effect = lower value

Measured: normalized growth

O=C1NCCN=C(c2ccccc2)c2ccccc21
inactive: locus YAL013W, strain DEP1, stronger effect = lower value 0.999 | locus YBR229C, strain ROT2, stronger effect = lower value 1 | locus YCL061C, strain MRC1, stronger effect = lower value 0.99 | locus YDL101C, strain DUN1, stronger effect = lower value 0.984 | locus YDL134C, strain PPH21, stronger effect = lower value 1.01 | locus YDR150W, strain NUM1, stronger effect = lower value 0.911 | locus YEL061C, strain CIN8, stronger effect = lower value 0.995 | locus YGR078C, strain PAC10, stronger effect = lower value 0.99 | [1] 1.03 | locus YHR087W, strain rtc3, stronger effect = lower value 0.999 | locus YJL187C, strain SWE1, stronger effect = lower value 0.997 | locus YJR043C, strain POL32, stronger effect = lower value 0.995 | locus YJR075W, strain HOC1, stronger effect = lower value 1.01 | locus YLR039C, strain RIC1, stronger effect = lower value 0.985 | locus YLR058C, strain SHM2 (second series), stronger effect = lower value 0.998 | locus YLR085C, strain ARP6, stronger effect = lower value 1.01 | locus YLR262C, strain YPT6, stronger effect = lower value 0.968 | locus YML094W, strain GIM5, stronger effect = lower value 0.98 | locus YMR219W, strain ESC1, stronger effect = lower value 0.999 | locus YMR263W, strain SAP30, stronger effect = lower value 0.973 | locus YMR307W, strain GAS1, stronger effect = lower value 0.994 | locus YNL153C, strain GIM3, stronger effect = lower value 0.99 | locus YNL298W, strain CLA4 (second series), stronger effect = lower value 1.01 | locus YNL322C, strain KRE1, stronger effect = lower value 0.994 | locus YNR030W, strain Alg12, stronger effect = lower value 1 | locus YOL006C, strain TOP1, stronger effect = lower value 1 | locus YPL055C, strain LGE1, stronger effect = lower value 0.956 | locus YPL241C, strain CIN2, stronger effect = lower value 0.976 | locus YPR135W, strain CTF4, stronger effect = lower value 1.01

CC(=O)c1ccc[nH]1
inactive: locus YAL021C, strain ccr4, stronger effect = lower value 1.01 | locus YAL026C, strain drs2, stronger effect = lower value 1 | locus YAL030W, strain snc1, stronger effect = lower value 0.997 | locus YBL061C, strain skt5, stronger effect = lower value 0.996 | locus YBR009C, strain hhf1, stronger effect = lower value 1.02 | locus YBR023C, strain chs3, stronger effect = lower value 0.998 | locus YBR171W, strain sec66, stronger effect = lower value 1.01 | locus YBR231C, strain swc5, stronger effect = lower value 1 | locus YBR279W, strain paf1, stronger effect = lower value 1.01 | locus YCL011C, strain gbp2, stronger effect = lower value 1 | locus YCL016C, strain dcc1, stronger effect = lower value 0.997 | locus YCL069W, strain vba3, stronger effect = lower value 1 | locus YCR088W, strain abp1, stronger effect = lower value 1.01 | locus YDL005C, strain med2, stronger effect = lower value 0.99 | locus YDL040C, strain nat1, stronger effect = lower value 0.998 | locus YDR001C, strain nth1, stronger effect = lower value 1 | locus YDR069C, strain doa4, stronger effect = lower value 1.01 | locus YDR137W, strain rgp1, stronger effect = lower value 0.98 | locus YDR159W, strain sac3, stronger effect = lower value 0.975 | locus YDR195W, strain ref2 0.979 | locus YDR297W, strain sur2, stronger effect = lower value 1.01 | locus YDR334W, strain swr1, stronger effect = lower value 0.995 | locus YDR335W, strain msn5, stronger effect = lower value 0.993 | locus YDR392W, strain spt3, stronger effect = lower value 1.01 | locus YEL003W, strain gim4, stronger effect = lower value 0.998 | locus YEL037C, strain rad23, stronger effect = lower value 1 | locus YEL061C, strain CIN8 (second series), stronger effect = lower value 1.01 | locus YER015W, strain faa2, stronger effect = lower value 1 | locus YER016W, strain bim1, stronger effect = lower value 0.995 | locus YER111C, strain swi4, stronger effect = lower value 0.994 | locus YER155C, strain BEM2 (second series), stronger effect = lower value 0.994 | locus YFR010W, strain ubp6, stronger effect = lower value 1 | locus YGL167C, strain pmr1, stronger effect = lower value 0.988 | locus YGL173C, strain kem1, stronger effect = lower value 0.998 | locus YGL227W, strain vid30, stronger effect = lower value 0.996 | locus YGL240W, strain doc1, stronger effect = lower value 1 | locus YGL253W, strain hxk2, stronger effect = lower value 1 | locus YHR013C, strain ard1, stronger effect = lower value 1.01 | locus YHR027C, strain rpn1, stronger effect = lower value 0.991 | [1] 1 | locus YHR079C, strain IRE1, stronger effect = lower value 0.992 | locus YHR142W, strain chs7, stronger effect = lower value 1 | locus YJL092W, strain hpr5, stronger effect = lower value 0.992 | locus YJL095W, strain BCK1 (second series), stronger effect = lower value 0.988 | locus YJL095W, strain BCK1, stronger effect = lower value 0.988 | locus YJL115W, strain asf1, stronger effect = lower value 0.993 | locus YJL129C, strain trk1, stronger effect = lower value 0.988 | locus YJL154C, strain vps35, stronger effect = lower value 0.996 | locus YJL164C, strain tpk1, stronger effect = lower value 1.01 | locus YJL166W, strain qcr8, stronger effect = lower value 1.01 | locus YJR066W, strain TOR1, stronger effect = lower value 0.942 | locus YKL160W, strain elf1, stronger effect = lower value 1 | locus YKR026C, strain gcn3, stronger effect = lower value 0.998 | locus YKR091W, strain srl3, stronger effect = lower value 0.999 | locus YLL001W, strain dnm1, stronger effect = lower value 1.01 | locus YLL026W, stronger effect = lower value 1 | locus YLL041C, strain sdh2, stronger effect = lower value 1 | locus YLR027C, strain aat2, stronger effect = lower value 1 | locus YLR113W, strain HOG1, stronger effect = lower value 1 | locus YLR221C, strain rsa3, stronger effect = lower value 1.01 | locus YLR258W, strain gsy2, stronger effect = lower value 1.01 | locus YLR262C, strain YPT6 (second series), stronger effect = lower value 1.03 | locus YLR320W, strain mms22, stronger effect = lower value 1 | locus YLR342W, strain FKS1, stronger effect = lower value 0.999 | locus YLR357W, strain rsc2, stronger effect = lower value 0.971 | locus YLR370C, strain arc18, stronger effect = lower value 0.994 | locus YLR384C, strain iki3, stronger effect = lower value 0.997 | locus YML120C, strain ndi1, stronger effect = lower value 1.01 | locus YMR058W, strain fet3, stronger effect = lower value 0.997 | locus YMR125W, strain sto1, stronger effect = lower value 0.997 | locus YMR129W, stronger effect = lower value 0.996 | locus YMR205C, strain PFK2, stronger effect = lower value 1.01 | locus YMR231W, strain pep5, stronger effect = lower value 1 | locus YNL071W, strain lat1, stronger effect = lower value 1 | locus YNL183C, strain NPR1, stronger effect = lower value 0.902 | locus YNL209W, strain ssb2, stronger effect = lower value 1.01 | locus YNL248C, strain rpa49, stronger effect = lower value 0.98 | locus YNL322C, strain KRE1 (second series), stronger effect = lower value 0.986 | locus YNR049C, strain mso1, stronger effect = lower value 1.01 | locus YOR001W, strain rrp6, stronger effect = lower value 1 | locus YOR070C, strain gyp1, stronger effect = lower value 1.01 | locus YOR080W, strain dia2, stronger effect = lower value 1 | locus YOR083W, strain WHI5, stronger effect = lower value 1 | locus YOR106W, strain vam3, stronger effect = lower value 0.985 | locus YOR231W, strain MKK1, stronger effect = lower value 1.02 | locus YOR265W, strain rbl2, stronger effect = lower value 1.02 | locus YOR270C, strain vph1, stronger effect = lower value 1.01 | locus YOR290C, strain snf2, stronger effect = lower value 0.992 | locus YPL051W, strain arl3, stronger effect = lower value 1.02 | locus YPL078C, strain atp4, stronger effect = lower value 1.01 | locus YPL106C, strain sse1, stronger effect = lower value 0.978 | locus YPL240C, strain hsp82, stronger effect = lower value 0.994 | locus YPL256C, strain CLN2, stronger effect = lower value 0.99
